The source of these data is PubChem BioAssay (NCI).

Structures are written as SMILES. The panel holds about 83,000 compounds, 20% with a hit somewhere; the sample as a whole holds those more often.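 Compound tested at a single concentration for 48 hours in 96-well plates; a percent growth value below 10 was scored as active.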 Unmarked numbers belong to inactive results. Activity calls are given as the source filed them.

What all share (assay): NCI-60 one-dose screen, 48 h (100 = growth as untreated, 0 = no growth, -100 = all killed)
What all share (details): 10 µM unless noted

Experiment [1] concerns DU-145 prostate.
The test system of experiment [2] is K-562 leukemia.
The test system of experiment [3] is MALME-3M melanoma.
For experiment [4], the system named is MDA-MB-231 breast.
The subject of experiment [5] is RXF 393 renal.
Experiment [6] has as its system SF-268 CNS.
The subject of experiment [7] is SF-295 CNS.
In experiment [8] the test system is SF-539 CNS.
Experiment [9] concerns UACC-257 melanoma.
Experiment [10] concerns M14 melanoma.
The test system of experiment [11] is HCT-15 colon.
The subject of experiment [12] is SNB-75 CNS.
The subject of experiment [13] is SNB-19 CNS.
The test system of experiment [14] is U251 CNS.
Experiment [15] deals with PC-3 prostate.
Experiment [16] deals with SK-MEL-5 melanoma.
Experiment [17] has as its system UACC-62 melanoma.
In experiment [18] the test system is LOX IMVI melanoma.
The subject of experiment [19] is SK-MEL-28 melanoma.

Take `O=C(CS(=O)c1oc(-c2cccs2)nc1S(=O)(=O)c1ccc(Br)cc1)c1ccccc1` (stereo unspecified): the growth in experiment [1] is 104%; in experiment [2], 95.3%; in [3] it was 119%; in [4], 105%; in experiment [5], 105%; in [6], 99.2%. Moreover, the growth is 101% in experiment [7]; 87% in experiment [8]; 98.8% in experiment [9]; 99.5% in experiment [10]; 101% in [11]; 79.9% in experiment [12]. The growth in experiment [13] was 86.9%; in [14], 88.2%; in experiment [15], 85.5%; in experiment [16] it was 97.7%; in experiment [17], 88.4%; in [18], 104%. For the same molecule, in [19], the growth was 105%.
Consider `Cc1ccc(S(=O)(=O)Oc2ccc(NC(=O)c3ccc(Cl)cc3)cc2)cc1`, for which the growth in [1] is 105%; in [2], 92.8%; in experiment [3], 100%; in [4], 97%; in experiment [5] it was 115%; in experiment [6], 94.4%. Also, the growth in experiment [7] was 93.4%; in experiment [8] it was 93.7%; in experiment [9], 111%; in experiment [10] it was 94.3%; in experiment [11], 88.8%; in experiment [12] it was 98.7%. Besides, the growth in experiment [13] is 94.2%; in [14], 97.1%; in [15] it was 93.2%; in experiment [16] it was 99.9%; in [17] it was 95.8%; in experiment [18], 95.1%. Further, the growth in experiment [19] is 108%.
For the molecule `COc1cccc(-c2nc(-c3ccc(NS(=O)(=O)c4ccccc4)cc3)[nH]c2-c2ccnc(Br)c2)c1`, the growth in experiment [1] was 44.3%; in [2], 5.37% (active); in [3], 40.2%; in [4], 30.1%; in experiment [5] it was -24.5% (active); in experiment [6], 31.4%. For the same molecule, the growth in experiment [7] is 3.83% (active); in experiment [8], 36.6%; in experiment [9], 48.7%; in experiment [10] it was 27.1%; in experiment [11] it was 3.93% (active); in experiment [12], 15%. For the same molecule, the growth was 39.8% in experiment [13]; 35.4% in experiment [14]; 15.1% in experiment [15]; 41.7% in experiment [16]; 14.8% in experiment [17]; 4.69% (active) in [18]. Further, the growth in experiment [19] was 25.6%.
As for `Cc1cccc2c3c(sc12)C(c1ccc(F)cc1)C(C#N)=C(N)O3` (stereo unspecified), the growth is 7.98% (active) in [1]; 8.65% (active) in [2]; 73.8% in [3]; 26.9% in experiment [4]; 38.7% in experiment [5]; 27.8% in experiment [6]. Also, the growth in [7] was 5.18% (active); in [8] it was -15.3% (active); in experiment [9], 68.2%; in experiment [10], 10.4%; in experiment [11] it was 8.13% (active); in experiment [12] it was 23.4%. Moreover, the growth in experiment [13] is 23.8%; in [14], 25.5%; in experiment [15], 8.46% (active); in experiment [16] it was -3.29% (active); in experiment [17], 24.9%; in [18], 9.86% (active). The growth in [19] is 62%.
Take `CN1C(=C2C(=O)OC(C)(C)OC2=O)CCC1C(=O)NCc1ccc(Cl)cc1Cl` (stereo unspecified): the growth in experiment [1] is 107%; in experiment [2], 97.5%; in experiment [3] it was 102%; in [4], 99.5%; in experiment [5], 108%; in experiment [6], 101%. Further, the growth in experiment [7] is 96.4%; in [8], 96%; in experiment [9], 87%; in experiment [10] it was 98.2%; in experiment [11], 101%; in experiment [12], 107%. Further, the growth is 97.7% in experiment [13]; 95.5% in experiment [14]; 83% in [15]; 91.6% in [16]; 86.9% in [17]; 93.5% in experiment [18]. Moreover, the growth in experiment [19] was 93%.
In the case of `O=C(N/N=C/c1c(Cl)cccc1Cl)c1ccc(C(F)(F)F)nc1Nc1cccc(C(F)(F)F)c1`, the growth in [1] is 11.4%; in experiment [2], -7.07% (active); in [3], 5.8% (active); in [4], 11.3%; in [5], 40.8%; in experiment [6] it was -2.71% (active). The growth in experiment [7] was 13.7%; in experiment [8] it was 1.63% (active); in [9], 7.6% (active); in [10], 23.6%; in experiment [11] it was -13.5% (active); in experiment [12], 48.8%. Besides, the growth is 19.6% in [13]; 2.92% (active) in experiment [14]; 7.85% (active) in experiment [15]; 7.65% (active) in experiment [16]; -3.04% (active) in experiment [17]; 3.01% (active) in [18]. Moreover, the growth in experiment [19] was 36.6%.
With `CC(=O)OC[C@H]1OC(Sc2sc(C(=O)c3ccc(Cl)cc3)c(N)c2-c2nc3ccccc3s2)[C@H](OC(C)=O)[C@@H](OC(C)=O)[C@@H]1OC(C)=O` (stereo partly specified), the growth in experiment [1] was 70.7%; in experiment [2] it was 87.7%; in [3] it was 69.4%; in experiment [4], 56.2%; in [5], 112%; in experiment [6], 77.3%. The growth in experiment [7] is 95.1%; in experiment [8] it was 58.6%; in [9], 96.6%; in [10], 89.6%; in experiment [11], 82.3%; in [12] it was 50.1%. The growth is 92.8% in experiment [13]; 88.6% in [14]; 83.4% in [15]; 85.2% in experiment [16]; 97.9% in experiment [17]; 68.8% in [18].
On to `c1cc(-c2nnc(SSc3ncnc4nc[nH]c34)o2)ccn1`, for which the growth in [1] was 41.5%; in [2], 17%; in experiment [3] it was 103%; in experiment [4], 20.6%; in experiment [5], 61.8%; in experiment [6], 35%. The growth in experiment [7] is 21.9%; in [8] it was 15.4%; in experiment [9], 51.9%; in [10], 7.94% (active); in experiment [11], 37.3%; in [12] it was 56.8%. The growth is 93.1% in [13]; 72.4% in experiment [14]; 51% in experiment [15]; 72.1% in experiment [16]; 11.8% in [17]; 9.77% (active) in experiment [18]. The growth in [19] was 76.2%.
